The full list was thinned out, with hits kept by preference.
Tgondii IFNg: blocks Toxoplasma gondii growth in the presence of IFN-gamma | AID 1259416 | 69,000 tested, 3.8% active | activity change, negative = inhibition, % (concentration not given with the values) | Toxoplasma gondii growth in IFN-gamma-treated host cells; active compounds read low; in the data active means activity change below about -70%, passing the limit was not always enough;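 further: host cells are HeLa cells infected with Toxoplasma gondii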
Numbers without * were called inactive; ! = a repeat was not active.

SMILES | Tgondii IFNg
C[C@H](CO)N1C[C@H](C)[C@@H](CN(C)C(=O)Nc2ccc(C(F)(F)F)cc2)OCCCC[C@H](C)Oc2ccc(NS(=O)(=O)c3cn(C)cn3)cc2C1=O | 143
S=C(Nc1cccc(Cl)c1)N1CCCN(c2nc3ccc(Cl)cc3s2)CC1 | -39
CCn1nnc2c1C(COCC1CC1)CN(Cc1cccnc1)C2 (stereo not drawn) | 1
Cc1cc(NC(C)c2cnn(C)c2)nc2cc(Cl)ccc12 (stereo not drawn) | -22
Cc1oc(-c2ccc(NC(=O)/C=C/c3ccccc3)cc2)nc1Cn1cccn1 | -87*
COc1cccc(NC(=O)Nc2ccc(-c3nc(-c4cc(C)ccc4C)co3)cc2)c1 | -19
O=C(Nc1cccc(Cl)c1)N[C@@H]1CC[C@@H](CCn2cc(Cc3ccccc3)nn2)O[C@@H]1CO | -74*
Cc1nonc1C(=O)Nc1ccc2c(c1)n(C)c(=O)n2C | 21
O=C(C[C@H]1OC[C@H]2CN(Cc3ccccc3)CC[C@@H]21)N1CCCO1 | 104
CCOc1ccc(-c2nc(Cc3noc(-c4cccnc4)n3)c(C)o2)cc1 | 55
CC(=O)N1CCC2(CC1)CC(Nc1ncccn1)c1ccccc1O2 (stereo not drawn) | 4
O=C(O)C1/C(=C\CO)OC2CC(=O)N21 (stereo not drawn) | 21
C[C@@H](NC(=O)C[C@H]1CC[C@@H]2[C@H](COc3ccc(NS(=O)(=O)c4ccc(Cl)cc4)cc3C(=O)N2C)O1)c1ccccc1 | -9
COc1ccccc1-n1c(=O)n(Cc2nc(-c3ccccc3)oc2C)c(=O)c2cccnc21 | 6
CNC(=O)c1cccnc1N1CCOCC(CN(C)C)C1 (stereo not drawn) | 8
Oc1ccc(-c2nc(-c3ccc(F)cc3)c(-c3ccncc3)[nH]2)cc1 | -80*
C#CC1(OCC(O)CN2CCN(c3ccccc3OC)CC2)CCCCC1 (stereo not drawn) | 18
Cc1ccc(NC(=O)Nc2ccc(OCc3ccccc3)cc2)cc1NS(C)(=O)=O | -46
O=C(c1ccccn1)N1CCc2ncnc(C3CCOC3)c2CC1 (stereo not drawn) | 1
O=C(CCC1N=C2c3ccccc3N=C(SCc3cc(=O)n4cc(Cl)ccc4n3)N2C1=O)NCc1cccs1 (stereo not drawn) | 0
COCCN1CCCn2c(nc(CNc3ccccn3)cc2=O)C1 | -2
C=CCn1nc(C(=O)N2CCOCC2)c2c1CCC(NCc1nc(-c3ccccc3)cs1)C2 (stereo not drawn) | -5
N#Cc1cccc(-c2ccc(C3[C@@H]4CN(C(=O)Nc5ccc(C(F)(F)F)cc5)C[C@H]3N4)cc2)c1 (stereo partly drawn) | -73*!
O=C(c1ccc(Cl)cc1)N1CCC2(CC1)COCCN(Cc1ccncc1)C2 | -13
O=C(CN1C(=O)CCc2cc(S(=O)(=O)N3CCCC3)ccc21)NCc1ccc(F)cc1 | 18
SMILES | Tgondii IFNg
CCOC(=O)CSC1=Nc2ccccc2C2=NC(CC(=O)NCc3ccccc3OC)C(=O)N12 (stereo not drawn) | 12
Cc1ccc(OCCN2CCCC2)c(NC(=O)c2cccn3nnnc23)c1 | -43
CNC(=O)[C@@H]1C[C@@H](N)CN1C(=O)c1ccc(-c2ccc(OC)cc2)o1 | -30
O=C(CCSc1ccccn1)c1ccc(Cl)cc1 | 25
O=C(NCCc1c[nH]c2ccccc12)c1cccnc1 | 40
CC(C)(C)CC(=O)N1CCC2(CCC(CN)OC2)CC1 (stereo not drawn) | -13
O=C1CCC2C(CCN2c2ncccn2)N1CC1CCOCC1 (stereo not drawn) | -4
Cc1n[nH]c(C)c1CCCNC(=O)c1cc(=O)[nH]c2ccccc12 | -2
COc1nn(CC(=O)Nc2nc3c(s2)CCCCCC3)c(=O)c2ccccc12 | -86*
S=c1[nH]nc(-c2ccccc2Br)o1 | 1
O=C(O)c1ccc(-c2cccc(-n3cccn3)c2)o1 | -45
Cc1nc2sc3c(c2c(=O)[nH]1)CCC3 | 11
FC(F)(F)c1ccc2c(c1)Nc1ccccc1S2 | 90
c1ccc(Nc2cccc3c(Nc4ccccc4)cccc23)cc1 | 14
Cc1ccc2[nH]cc(-c3nccc(C(F)(F)F)n3)c2c1 | -12
COc1nc(N)nc2c1ncn2[C@@H]1O[C@H](CO)[C@@H](O)[C@@H]1O | 14
COc1ccc(CNC(=O)Cn2ncc3c(N4CCCCCC4)ncnc32)cc1 | 6
O=C(CN1C(=O)CCc2cc(S(=O)(=O)N3CCCC3)ccc21)Nc1cccc(Cl)c1 | -103*
CNCCn1c(=O)c2cc(OC)c(OC)cc2c2cnc3cc4c(cc3c21)OCO4 | -80*
COc1cc(CNC(=O)C2(C)CCN(C(=O)Cc3ccc(C)cc3)CC2)cc(OC)c1 | 37
Cc1occc1C(=O)N1CCOCC2(CCN(c3ncccn3)C2)C1 (stereo not drawn) | -3
Cc1csc2c(N3CCc4nnc(C5CCCO5)n4CC3)ncnc12 (stereo not drawn) | 1
Cc1cc(Cl)ccc1OCCCC(=O)N1CCN(C)CC1 | 15
COc1ccc(OC)c(S(=O)(=O)N2CCc3c([nH]c4ccccc34)C2c2cccc(F)c2)c1 (stereo not drawn) | -45
O=C(NC(=O)c1ccccc1O)c1ccoc1 | -84*
SMILES | Tgondii IFNg
CC(C)Nc1nc(-c2nnc(-c3cccc(Cl)c3)o2)nc2ccccc12 | -40
c1ccc(Nc2nc(-c3ccccc3)c(-c3ccccc3)s2)cc1 | -105*
Cc1ccc(-c2nc3c(s2)CN(S(=O)(=O)c2cccc(Cl)c2C)CC3)cc1 | -76*
Clc1ccc(C(Cn2ccnc2)OCc2c(Cl)cccc2Cl)c(Cl)c1 (stereo not drawn) | -70
C[C@@H]1CN([C@H](C)CO)S(=O)(=O)c2ccc(C#CC3(O)CCCC3)cc2O[C@H]1CN(C)C(=O)Nc1cccc(F)c1 | -90*
Clc1ccc(-c2nc(NC3CCN(Cc4ccccc4)CC3)c3ccccc3n2)cc1 | -65
Cc1cccc(NC(=O)C(=O)NCCc2csc(-c3ccc(Cl)cc3)n2)c1 | -27
O[C@@H]1C[C@H]2CN(Cc3ccc(Br)s3)[C@H](Cc3ccccc3)CN2C1 | 33
CCN1c2cc(C)ccc2-n2cccc2C12CCN(S(=O)(=O)c1ccc(OC)c(Cl)c1)CC2 | -100*
CN(C(=O)c1nc(Nc2ccc(Cl)cc2)c2ccccc2n1)c1ccccc1F | 40
O=C(c1cccnc1)N1CCC2(CC1)C(=O)NCC2c1ccccc1 (stereo not drawn) | -22
Cc1cn([C@@H]2C[C@@H](O)[C@H](CO)O2)c(=O)[nH]c1=O | 1
CSc1c(C#N)c(N)nc(SCc2ccc(F)c(F)c2)c1C#N | -3
CCO[C@H]1CC[C@@H]2[C@H]1OCCN2C(=O)CC1C=CCC1 (stereo partly drawn) | 264
CN1CCS(=O)(=O)[C@H]2CCN(S(=O)(=O)Cc3ccccc3)CC[C@@H]21 | 6
CCCCn1ncc(C)c1NC(=O)c1sc2ncn(C)c(=O)c2c1C | -8
O=C(c1ccc2cccnc2c1O)N1CCCC(CCc2ccc(F)cc2)C1 (stereo not drawn) | -81*
CCC(=O)Nc1ccc(NC(=O)C(C)N2CCCC2=O)cc1Cl (stereo not drawn) | 99
CC(Nc1ncnc2ccccc12)c1ccccc1 (stereo not drawn) | -93*
COc1ccc(N2C(=O)CC(N3CCN(c4nc5ccccc5s4)CC3)C2=O)cc1 (stereo not drawn) | 15
c1ccc(C2c3[nH]c4ccccc4c3CCN2Cc2ccc3c(c2)OCCO3)nc1 (stereo not drawn) | 37
COc1cc2c(cc1OC)CN(CC(=O)NC(C)c1cn(C)nc1C)CC2 (stereo not drawn) | 2
O=c1[nH]nc(C(F)(F)F)n2cccc12 | -104*
CN(C)C(=O)[C@]12CCCN(C(=O)c3ccccn3)C[C@@H]1CN(c1ccccn1)C2 | 4
